Assay outcomes as filed in PubChem BioAssay.
BAZ2B inh: qHTS Assay for Inhibitors of BAZ2B | 360,000 compounds, 4.4% hits | Potency, µM (series often up to 114 µM), inactives show at the highest dose activity change, negative = inhibition, actives largely listed as inhibitors | AID 504333, 2011 | AlphaScreen BAZ2B-H3K14Ac peptide displacement | Bromodomain adjacent to zinc finger domain protein 2B (Homo sapiens), Q9UIF8; further: on the % scale 0 is the no-effect control and ±100 the full control effect; nearly all actives have a fitted effect of over 60% in size
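Complex of BAZ2B and biotin-H3K14Ac (50 nM apiece) forms over 30 min at RT, then faces library compounds up to 110 uM for another 30 min; AlphaScreen beads added, 20 min dark incubation, luminescence read.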
G9a block: qHTS Assay for Inhibitors of Histone Lysine Methyltransferase G9a | AID 504332, 2011 | G9a H3K9 monomethylation, AlphaScreen, 2 h | Histone-lysine N-methyltransferase EHMT2 (Homo sapiens), Q96KQ7 | 350,000 compounds, 8.8% hits | Potency, µM (highest dose often 102 µM), for inactives: at the highest dose activity, negative = inhibition, usual class: inhibitors; further: on the % scale 0 is the no-effect control and ±100 the full control effect; nearly all actives have a fitted effect of over 75% in size
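Methyltransferase reactions run at room temperature for 2 h (20 nM enzyme, 500 nM biotin-H3K9 peptide, 20 uM SAM) after a 15 min compound preincubation; product detected by AlphaScreen beads and anti-H3K9me1 antibody.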
HP1b binding inh: HTS for Inhibitors of HP1-beta Chromodomain Interactions with Methylated Histone Tails; 390,000 compounds, 0.56% hits; AID 540317, 2011; Chromobox protein homolog 1 (Homo sapiens), P83916; Potency, µM (doses to about 114 µM), inactives show at the top dose activity change, negative = inhibition, most hits filed as inhibitors; AlphaScreen HP1-beta / biotin-H3K9me3 peptide binding; further: nearly all actives have a fitted effect of over 70% in size
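HP1-beta protein (50 nM final) preincubated 30 min at room temperature with biotinylated H3(1-18)K9me3 peptide (50 nM) in PBS pH 7.4, 0.01% Tween-20, then compound added for 30 min. AlphaScreen streptavidin donor/nickel chelate acceptor beads (10 ug/mL final), 30 min dark, luminescence read.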
Sfp inh: qHTS Assay for Inhibitors of Bacillus subtilis Sfp phosphopantetheinyl transferase (PPTase); 4'-phosphopantetheinyl transferase ffp (Bacillus subtilis), Q9F4F7; Biochemical Sfp PPTase activity, qHTS; Potency, µM, inactives show largest response in the series, negative = inhibition, actives largely listed as inhibitors; 310,000 compounds, 3.5% hits; AID 1490, 2009;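 further: the enzyme is Sfp with the accession as filed and its product quenches rhodamine fluorescence; 0% = enzyme reaction without inhibitor and -100% = no enzyme wells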
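Fluorescence-quenching assay: 15 nM Sfp-PPTase preincubated 15 min at room temperature with compound, then 5 uM rhodamine-CoA and 12.5 uM BHQ-2-labelled YbbR peptide added. Fluorescence (ex 525/em 598 nm) read at start and after 30 min; difference gives rate.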
JMJD2A Tudor: qHTS Assay for Inhibitors of JMJD2A-Tudor Domain | Lysine-specific demethylase 4A (Homo sapiens), O75164 | 390,000 compounds, 4.4% hits | AlphaScreen JMJD2A-Tudor / H3K4me3 peptide binding | AID 504339, 2011 | Potency, µM (top dose mostly 114 µM), without a hit: top-dose activity change, negative = inhibition, actives largely listed as inhibitors; further: on the % scale 0 is the no-effect control and ±100 the full control effect; nearly all actives have a fitted effect of over 50% in size
PLK1 PBD block: qHTS for Inhibitors of PLK1-PDB (polo-like kinase 1 - polo-box domain): Primary Screen; Plk1 PBD binding of FITC phosphopeptide, fluorescence polarization; Serine/threonine-protein kinase PLK1 (Homo sapiens), P53350; 360,000 compounds, 2.8% hits; Potency, µM, inactives show max response, negative = inhibition, actives largely listed as inhibitors; AID 720504, 2013; further: series mostly up to about 57 µM; on the % scale 0 is the no-effect control and ±100 the full control effect; nearly all actives have a fitted effect of over 65% in size
* = called active by the depositor; ? = inconclusive; / = no result shown; [ ] = remark or other dose. Rows were chosen to be rich in hits. Some 12% of all compounds tested hit in one or more screens of this group. The call rests on the fitted dose curve; in most records, active means well fitted curve in the direction sought with a large enough effect; inconclusive means small, poorly fitted or top-dose-only effect, or another doubt; inactive means no such curve, though single readings can be large; an effect the other way counts as inactive or inconclusive. Potency means the concentration at half of the fitted maximal effect.

SMILES | BAZ2B inh | G9a block | HP1b binding inh | Sfp inh | JMJD2A Tudor | PLK1 PBD block
O=[N+]([O-])c1cccc(-c2cn(-c3ccccc3)c(=S)[nH]2)c1 | 1% | 1.6µM* | 26% | 15% | -28% | -10%
CC1CCCN(Cc2ccc(OCc3ccccc3)cc2)C1 (stereo not given) | 12% | / | 30% | 10% | -22% | -14%
CC(C)NC(=O)CCCn1cc([N+](=O)[O-])cn1 | -11% | 50µM* | 32% | -5% | -17% | -20%
COc1ccc(OC)c(CCNC(=O)C(C)n2c(C)c3cnn(-c4ccccc4)c(=O)c3c2C)c1 (stereo not given) | -30% | -1%[59 µM] | -10% | / | -35% | /
Cc1ccccc1/C=N/n1c(-c2cc(-c3ccccc3)n[nH]2)n[nH]c1=S | 0% | ? | 39% | 56µM* | ? | -25%
O=C(O)C1CCCCC1C(=O)NCc1ccc(Cl)c(Cl)c1 (stereo not given) | -10% | 11% | -23% | 17% | -30% | 30µM*
Cc1nc(-c2ccc(S(=O)(=O)Nc3ccc(C)c(C)c3)s2)cs1 | / | / | / | / | -17% | /
O=C(NCCc1ccccc1)c1nc(-c2ccc(Cl)cc2)n2c1CCCCC2 | 25µM* | 14µM* | -19% | / | 22µM* | /
CC(=O)Oc1ccc2c(c1)CCC1C2CC[C@]2(C)C(=O)CCC12 (stereo not given in full) | / | -33%[2.33 µM] | / | 6% | / | /
O=C(CSc1nc2ccccc2nc1Cc1ccccc1F)Nc1cccc(C(F)(F)F)c1 | -16% | 10%[59 µM] | 43% | / | -14% | /
O=C(CN1C(=O)NC2(CCCCCC2)C1=O)Nc1ccc(OC(F)(F)F)cc1 | / | / | / | / | / | 1%
O=C(NCc1ccccc1)C12CC3CC(CC(C3)C1)C2 | ? | 32µM* | 27% | -16% | -20% | 0%
Clc1cc(Br)ccc1OCCOCCOc1cccc2cccnc12 | -16% | 4%[12.7 µM] | 77% | -8% | 4% | 4%
O=C(NCCOc1ccccc1)c1ncn[nH]1 | 50µM* | ? | -9% | 3% | 40µM* | -6%
COc1ccccc1Cc1nc2ccccc2nc1SCC(=O)N(C)c1ccc(F)cc1 | 12% | -4%[59 µM] | 28%[57 µM] | / | -19% | /
CC(=O)C[C@@H](O)CC(=O)[C@@H]1OC(=O)CCCCCCc2ccccc21 | / | / | 51% | / | -10% | -23%
COc1ccc(OCc2cc(C(=O)N3CCOCC3)no2)c(Cl)c1 | 0% | 12% | 47% | 7% | 3% | -13%
Clc1ccccc1C1Nc2cccc3cccc(c23)N1 | 71µM* | / | ? | -29% | ? | -18%
Cc1ccc2sc(N(CCCN(C)C)C(=O)c3ccc(S(=O)(=O)N4CCCCCC4)cc3)nc2c1C | ? | 50µM* | -21% | / | ? | -10%
Cn1c(=O)c2ccccc2n2c(CCl)nnc12 | -2% | -8% | 26% | 22% | -4% | -2%
Cc1csc(=Nc2ccccc2)n1CCCN1CCCC1=O | ? | ? | -3% | -13% | -33% | -14%
Cc1ccc(S(=O)(=O)N(Cc2cc3ccccc3[nH]c2=O)c2cccc(C)c2)cc1 | 3% | -7% | 14% | 10% | -8%[11.4 µM] | 30µM*
COc1ccc(S(=O)(=O)Nc2ccc(N3CCOCC3)cc2)cc1Br | ? | 10µM* | -17% | 4% | ? | -11%
O=C(Nc1cccc(C(F)(F)F)c1)c1cc(-c2ccc3c(c2)OCCO3)on1 | -12% | -4%[59 µM] | 19% | / | -21% | /
CCCNc1nc(C)c(C(C)=O)cc1C#N | 50µM* | 0% | 32% | 19% | -7% | -6%
SMILES | BAZ2B inh | G9a block | HP1b binding inh | Sfp inh | JMJD2A Tudor | PLK1 PBD block
Brc1cc2c(cc1-c1nc3ccccc3s1)OCO2 | 26% | 40µM* | -9% | -24% | 6% | ?
C=CC(=O)Nc1cccc(Oc2ccnc3[nH]ccc23)c1 | / | / | ? | / | 79µM* | -10%
COc1ccc(/C=N/Nc2ccccc2C(=O)O)cc1Cn1cc([N+](=O)[O-])cn1 | 50µM* | 22µM* | -15% | 6% | ? | -14%
COc1cccc(-n2cc3c(=O)n(C)c(=O)n(C)c3c2)c1 | ? | 35µM* | 27% | -15% | -6% | -7%
CCN(CC(=O)Nc1cc(Cl)ccc1C)C(=O)c1oc2ccc(OC)cc2c1C | 10% | ? | 12% | / | -22% | -1%
Cc1cc(Cl)cc(Cl)c1OCCOCCN(C)C | ? | 11µM* | ? | -20% | 6.3µM* | 2%
CCOc1ccc(S(=O)(=O)N2CCN(Cc3ccccc3)CC2)cc1 | 14% | / | 33% | 14% | 2% | 7%
CN(CCOC(=O)c1ccco1)Cc1ccccc1 | -6% | -1% | 28% | 9% | -15% | 2%
CCOc1cc(C2NN=C(c3ccc(C)cc3)S2)ccc1O (stereo not given) | -3% | 19%[59 µM] | 32% | -10% | -12% | ?
Cc1nc2ccccc2c(=O)n1/N=C/c1ccccn1 | -7% | 28µM* | 8% | ? | -22% | 0%
Cn1cnc(S(=O)(=O)N2CCCCC2c2cc(C(=O)Nc3cccc(C#N)c3)no2)c1 (stereo not given) | / | / | / | / | / | -7%
C=CCNCCCOc1ccc(Cl)cc1C(C)(C)C | 40µM* | 10µM* | ? | ? | 4.5µM* | -2%
CCC(CC)C(=O)c1c[nH]c(C(=O)NCc2ccc(F)cc2)c1 | -17% | 19% | 27% | 5% | -10% | -6%
CCNC(=S)NCCN1CCCCC1 | -3% | -10% | 53% | 10% | 1% | 0%
